Measurements as given in PubChem BioAssay (NCATS).
Records with an inconclusive call do not appear. The source made the active and inactive calls. Calls come from the whole dose curve; as a rule, active = well fitted inhibition curve with a large enough effect; inconclusive = small, poorly fitted or top-dose-only effect; inactive = flat fitted curve, though single readings scatter.

How the values were obtained:
Experiment in all cases: qHTS profiling for inhibitors of Plasmodium falciparum proliferation (AID 504749); note: nearly all actives have a fitted effect of over 60% in size
Conditions in all cases: P. falciparum in erythrocytes, SYBR Green DNA, 72 h; series mostly up to 28.7 µM
CP266 = test system: CP266
In short: (§1)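 P. falciparum-infected erythrocytes (0.3% parasitemia, 2.5% hematocrit) incubated with compound 72 h at 37 C, 5% CO2. Parasite DNA detected by SYBR Green after lysis, overnight at room temperature; normalised to 0.29 uM artemisinin and DMSO.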

CP268 = test system: CP268
In short: as §1

CP269 = test system: CP269
In short: as §1

CP286 = test system: CP286
In short: as §1

CP291 = test system: CP291
In short: as §1

CP297 = test system: CP297
In short: as §1

CP305 = test system: CP305
In short: as §1

CP315 = test system: CP315
In short: as §1

CP325 = test system: CP325
In short: as §1

CP329 = test system: CP329
In short: as §1

CP335 = test system: CP335
In short: as §1

DFO2036 = test system: DFO2036
In short: as §1

DIV14 = test system: DIV14
In short: as §1

DIV17 = test system: DIV17
In short: as §1

DIV30 = test system: DIV30
In short: as §1

Dd2 = test system: Dd2
In short: as §1

ECU = test system: ECU
In short: as §1

FAB9 = test system: FAB9
In short: as §1

GB4 = test system: GB4
In short: as §1

HB3 = test system: HB3
In short: as §1

ICS = test system: ICS
In short: as §1

JCK = test system: JCK
In short: as §1

N140 = test system: N140
In short: as §1

P93_24 = test system: P93_24
In short: as §1

P94_40 = test system: P94_40
In short: as §1

PAD = test system: PAD
In short: as §1

PC15 = test system: PC15
In short: as §1

PC26 = test system: PC26
In short: as §1

PC49 = test system: PC49
In short: as §1

SC27B = test system: SC27B
In short: as §1

TAB109 = test system: TAB109
In short: as §1

TAB113 = test system: TAB113
In short: as §1

TAB165 = test system: TAB165
In short: as §1

W2 = test system: W2
In short: as §1

Measured: Potency

CNC(=O)C(N)CSC(C)C1=C(C)c2cc3[n-]c(cc4nc(cc5[n-]c(cc1n2)c(C)c5CCC(=O)O)C(CCC(=O)O)=C4C)c(C)c3C(C)SCC(N)C(=O)NC.[Fe+2] (centres undefined)
inactive: all assays above
